Screens (PubChem BioAssay)
This is a sample that favours compounds with a hit; in the whole collection about 7.1% have one here.
ATXN2 expr inh = inhibitors of ATXN2 expression. HEK-293 ATXN2-luciferase reporter, luminescence, 24 h. Potency, µM (doses to about 57 µM), usual class: inhibitors. actives 0.72% (n = 360,000). AID 1745845; further: nearly all actives have a fitted effect of over 55% in size
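ATXN2-luciferase reporter cells (luciferase flanked by upstream and downstream ATXN2 gene portions) were treated 24 h at 37 °C with compounds at up to 57 uM. SteadyGlo luminescence gave expression; GF-AFC fluorescence gave viability.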
MCF10A rereplic = DNA re-replication induction in MCF 10a cells | Potency, µM (top dose mostly 46.1 µM), usual class: activators | actives 2.9% (n = 350,000) | MCF 10A DNA re-replication, Hoechst nuclear intensity, 48 h; further: nearly all actives have a fitted effect of over 50% in size
S2 tox = cell viability loss in ATXN counter-screen | S2 cells (HEK-293 line with an ATXN2-luciferase reporter) viability, CellTiter-Fluor protease fluorescence, 24 h | Potency, µM (titrated, usually from 56.7 µM), actives largely listed as cytotoxic | actives 0.49% (n = 400,000); further: nearly all actives have a fitted effect of over 40% in size
IL1B secr inh = inflammasome signaling inhibition, IL-1 beta readout | THP-1 LPS/ATP IL-1B secretion, AlphaLISA, 16 h; stronger effect = lower value | activity change, % at 57.5 µM | actives 4.7% (n = 360,000) | AID 743279; in the data active means activity change below about -50%; inconclusive means mostly about -30% to -49%
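THP-1 cells pretreated 1 hr with compounds (up to 57.5 uM final), then stimulated with LPS (250 ng/mL final) plus ATP (1.25 mM final); secreted IL-1B measured by AlphaLISA after 16 hr, decreased signal indicating inhibition.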
SW480 rerep = inducers of DNA re-replication in SW480 colon cancer cells; actives 1.8% (n = 340,000); Potency, µM (top dose mostly 46.1 µM), usual class: activators; SW480 DNA re-replication, Hoechst DNA content imaging, 48 h; further: nearly all actives have a fitted effect of over 55% in size
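Quantitative HTS format with DMSO vehicle controls; 48 hr drug incubation at 37 C, then 40 min Hoechst staining and scanning imager measurement at 405 nm excitation.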
PINK1 expr mod = PINK1 expression modulation. Potency, µM (series often up to 76.6 µM), actives largely listed as activators. actives 0.2% (n = 410,000). AID 624263. PINK1 immunofluorescence, high-content cytometry, 24 h; active means well fitted activation curve with a large enough effect; inconclusive means small, poorly fitted or top-dose-only effect; cell line not stated here; further: nearly all actives have a fitted effect of over 65% in size
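Readout is PINK1 immunofluorescence, quantified alongside mitochondrial, cell and nuclear markers by laser-scanning microplate cytometry. Cells from a stable line were exposed to compound titrations (5 concentrations) for 24 hours, with CCCP controls.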
Each line names hits and unclear results; the compound was inactive in the other large screens. Unless noted, the call rests on the fitted dose curve; in most records, active means well fitted curve in the direction sought with a large enough effect; inconclusive means small, poorly fitted or top-dose-only effect, or another doubt; inactive means no such curve, though single readings can be large; an effect the other way counts as inactive or inconclusive.

O=C(NC(=C(Cl)Cl)S(=O)(=O)c1ccc(Cl)cc1)c1ccccc1	ATXN2 expr inh inconclusive, MCF10A rereplic inconclusive, S2 tox inconclusive, IL1B secr inh -92.9, SW480 rerep inconclusive
CN(C)c1ccc(/C=C/c2ccc3ccccc3[n+]2C)cc1	ATXN2 expr inh inconclusive, MCF10A rereplic inconclusive, S2 tox 10µM, IL1B secr inh -107.5, SW480 rerep 2.31µM, PINK1 expr mod inconclusive
CN(CC(=O)Nc1ccc(Cl)cc1)C(=O)c1ccc(-n2cncn2)c([N+](=O)[O-])c1	SW480 rerep inconclusive
CCN(CC)S(=O)(=O)c1cc(C)ccc1SC	SW480 rerep 23.1µM
O=C(Nc1ccc(OC(F)F)c(Cl)c1)C(c1ccccc1)c1ccccc1	ATXN2 expr inh inconclusive, MCF10A rereplic 2.3µM, IL1B secr inh -62, PINK1 expr mod inconclusive
Cc1ccc(C2=N/C(=C\c3cccs3)C(=O)N2Nc2ccccc2)cc1	S2 tox inconclusive
COc1ccc(CN(C(=O)c2nsc(Cl)c2Cl)C(C(=O)NC2CCCC2)c2ccc(C)cc2)cc1 (configuration not stated)	MCF10A rereplic inconclusive, SW480 rerep inconclusive
C=CCCC1(C)C(=O)N(c2ccccc2)c2ccccc21 (configuration not stated)	MCF10A rereplic inconclusive, SW480 rerep 18.4µM
COc1ccc(/C=C/CN2CCCC(C(=O)c3ccc(OC)c(F)c3)C2)cc1 (configuration not stated)	MCF10A rereplic inconclusive, IL1B secr inh -93
Cc1ccc(-c2nc(C(=O)NCCCN3CCOCC3)cc3c2[nH]c2ccccc23)cc1	ATXN2 expr inh inconclusive, MCF10A rereplic inconclusive, S2 tox inconclusive, IL1B secr inh -52, SW480 rerep inconclusive
C=CCOC(=O)C1=C(C)NC(SC)=C(C#N)C1c1cccs1 (configuration not stated)	ATXN2 expr inh inconclusive, MCF10A rereplic inconclusive, SW480 rerep inconclusive
CCOC(=O)c1cccc2c1-c1ccccc1/C2=N/O	IL1B secr inh -54.0
CCOC(=O)Cn1nc(C)n(-c2c(C)cccc2C)c1=O	IL1B secr inh -62
Cc1cccc(NC(=S)N=Nc2c(O)[nH]c3ccccc23)c1	ATXN2 expr inh inconclusive, MCF10A rereplic 6.5µM, S2 tox inconclusive, SW480 rerep inconclusive
Cc1ccc(S(=O)(=O)Nc2ccc3c(c2)nc(CCN2CCN(c4ccccn4)CC2)n3C)cc1	SW480 rerep 1µM
COc1cc2c(cc1OC)C(COc1ccccc1OC)N(C(=O)COc1ccc(Cl)cc1)CC2 (configuration not stated)	none (no result: MCF10A rereplic, IL1B secr inh, SW480 rerep)
O=C(Nc1cccc(-c2cccc(F)c2)c1)C1CCN(Cc2ccc(CO)o2)CC1	SW480 rerep 16µM
COc1ccc(-c2nc(Cn3c(SCc4cccc(C(F)(F)F)c4)nc4cccnc43)c(C)o2)cc1OC	none (no result: ATXN2 expr inh, MCF10A rereplic, S2 tox, IL1B secr inh, SW480 rerep)
Cc1cccc(NC(=O)Nc2ccc(C#N)cc2)n1	MCF10A rereplic 15µM, IL1B secr inh -85, SW480 rerep inconclusive
CC1CCN(CCCOc2ccc(Br)cc2Cl)CC1	IL1B secr inh -59.8
O=C(NCc1ccc(Cl)cc1)c1cc2ccccc2o1	none (no result: ATXN2 expr inh, MCF10A rereplic, S2 tox, IL1B secr inh, SW480 rerep)
CC(C)C[C@H](NC(=O)c1nc[nH]c1C(=O)N[C@@H](CC(C)C)C(=O)OC(C)(C)C)C(=O)OC(C)(C)C	ATXN2 expr inh inconclusive, MCF10A rereplic inconclusive, S2 tox 22µM, IL1B secr inh inconclusive, SW480 rerep inconclusive, PINK1 expr mod inconclusive
CC(C)c1ccccc1-n1c(SCc2cc(=O)oc3ccc4ccccc4c23)nnc1-c1cccnc1	ATXN2 expr inh inconclusive, S2 tox inconclusive, IL1B secr inh -50.8 (no result: SW480 rerep)
COc1ccccc1/C=N/Nc1nncc2ccccc12	none
CCOc1ccc(CCNC(=O)CCn2c(=O)c3cccn3c3ccc(F)cc32)cc1OCC	none (no result: ATXN2 expr inh, MCF10A rereplic, S2 tox, IL1B secr inh, SW480 rerep)
COc1cccc(N2CCN(Cc3nc4scc(-c5ccccc5)c4c(=O)[nH]3)CC2)c1	MCF10A rereplic 10µM, SW480 rerep inconclusive
O=C(c1cccs1)N1CCC(c2nc(-c3ccc(S(=O)(=O)N4CCOCC4)cc3)no2)CC1	none
COc1cccc(CN(C)C(=O)c2cccc(S(=O)(=O)N3CCN(Cc4ccccc4)CC3)c2)c1OC	none
CCCCCCCCN(CCCCCCCC)c1ccc(/C=C/c2ccnc3ccccc23)cc1	none (no result: ATXN2 expr inh, MCF10A rereplic, S2 tox, IL1B secr inh, SW480 rerep)
COc1ccc(S(=O)(=O)Nc2cccc(-c3ccc4nncn4n3)c2)cc1	MCF10A rereplic 5.8µM, S2 tox inconclusive, SW480 rerep 3.5µM
COc1cc(OC)c(OC)cc1CN1CCCC(c2nc(C)ncc2-c2ccc(F)cc2)C1 (configuration not stated)	none (no result: ATXN2 expr inh, MCF10A rereplic, IL1B secr inh, SW480 rerep)
COc1c(Cl)cc2c([nH]c3cnccc32)c1NC(=O)c1cccnc1C	none (no result: MCF10A rereplic, S2 tox, IL1B secr inh, SW480 rerep, PINK1 expr mod)
Cc1ccc(C(N)=O)cc1Nc1nccc(-c2cn(C(C)C)c3cnccc23)n1	ATXN2 expr inh 12µM (no result: MCF10A rereplic, S2 tox, IL1B secr inh, SW480 rerep, PINK1 expr mod)
COc1ccc(C(=O)/C=C/c2ccccc2)c(OC)c1	ATXN2 expr inh inconclusive, MCF10A rereplic inconclusive, S2 tox inconclusive, IL1B secr inh -111
O=C(Cc1ccc(Cl)cc1)Nc1ncc([N+](=O)[O-])s1	MCF10A rereplic inconclusive, PINK1 expr mod inconclusive
CCCC(=O)N1CCN(c2ccc(NC(=S)NC(=O)c3cccc(C)c3)cc2)CC1	ATXN2 expr inh inconclusive, S2 tox inconclusive, IL1B secr inh -64.8
O=S(=O)(Nc1nc2ccccc2nc1-[n+]1cccc(N=C([O-])c2ccc(Cl)cc2)c1)c1ccccc1	IL1B secr inh -73, SW480 rerep inconclusive (no result: S2 tox)
c1ccc(C2OC3c4cccc5cccc(c45)C3N2c2ccccc2)cc1 (configuration not stated)	MCF10A rereplic 18µM, SW480 rerep inconclusive
Cn1c(N)c(C(=O)COC(=O)c2cc(S(=O)(=O)N3CCOCC3)ccc2F)c(=O)n(C)c1=O	ATXN2 expr inh inconclusive, MCF10A rereplic inconclusive, S2 tox inconclusive, IL1B secr inh -105.5, SW480 rerep inconclusive
COC(=O)[C@@H](Cc1c[nH]c2ccccc12)NC(=O)CNC(=O)c1ccccc1OC	IL1B secr inh -99.5
CC(=O)N1CCC2(CC1)CC(=O)c1cc(Cl)ccc1O2	SW480 rerep 2.3µM
CC(C)NC(=O)Nc1ccc(Br)cc1Cl	none
O=C(Nc1ccccn1)c1ccco1	none
O=C(NC1CC(=O)N(c2cccc(F)c2)C1)c1cc2ccccc2o1 (configuration not stated)	none (no result: ATXN2 expr inh, MCF10A rereplic, S2 tox, IL1B secr inh, SW480 rerep)
COc1ccc(NC(=O)c2csc3c2CCCCC3)c(OC)c1	MCF10A rereplic inconclusive, IL1B secr inh -175
Oc1ccc(N2CCN(c3nc(-c4cccs4)nc4ccccc34)CC2)cc1	ATXN2 expr inh inconclusive, MCF10A rereplic inconclusive, S2 tox inconclusive, IL1B secr inh inconclusive, SW480 rerep inconclusive
Cc1ccc(-c2csc(NC(=O)CSc3nnc4c(n3)[nH]c3ccccc34)n2)cc1	ATXN2 expr inh inconclusive, MCF10A rereplic 16µM, S2 tox inconclusive, SW480 rerep inconclusive
COc1cc(/C=C2/SC(=S)N(Cc3ccccc3)C2=O)ccc1O	S2 tox inconclusive, IL1B secr inh -82, SW480 rerep inconclusive
Cc1cccc(-c2nc(C)c(CCNC(=O)C(=O)Nc3ccc(C)c(C)c3)s2)c1	none (no result: MCF10A rereplic, IL1B secr inh, SW480 rerep)
COc1ccc2c(c1OC)C(=O)N1c3ccccc3C(=O)N(Cc3ccco3)C21 (configuration not stated)	none (no result: ATXN2 expr inh, MCF10A rereplic, S2 tox, IL1B secr inh, SW480 rerep)
